Among the data in PubChem BioAssay (Tox21) are Potency and outcome values, retold here.

Values without a mark were called inactive. Records with an inconclusive call do not appear. Calls of active or inactive are those of the source. Unless noted, calls come from the whole dose curve; as a rule, active = well fitted curve in the direction sought with a large enough effect in the repeat runs; inconclusive = weak or mixed curves; inactive = no such curve, though single readings can be large; an effect the other way counts as inactive or inconclusive.

A short description of assay [1]: qHTS assay to identify small molecule antagonists of the sonic hedgehog signaling (Shh) pathway (AID 1259369; calls by dose curve; note: nearly all actives have a fitted effect of over 45% in size). A digest of the protocol: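 Inhibition of Shh signalling is measured as reduced Gli1-response-element firefly luciferase output in an NIH/3T3-derived stable reporter clone stimulated with conditioned medium for 24hr.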
Assay [2] can be described thus: qHTS assay to identify small molecule agonists of the androgen receptor (AR) signaling pathway in the presence of an antagonist - cell viability counter screen (AID 1259379). Note: nearly all actives have a fitted effect of over 25% in size. Note: potency is the fitted concentration of half-maximal effect. A digest of the protocol: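 Fluorescence from CellTiter-Fluor, added after 15 hr and read 1 hr later, gave cell viability. Cells were MDA-kb2 exposed to compounds (15 concentrations) in the presence of 3.0uM nilutamide at 37C, 0% CO2.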
On the technique in general: In qHTS, concentration-response curves come from the screen itself.

A short description of assay [3]: qHTS assay to identify small molecule antagonists of the estrogen receptor beta (ER-beta) signaling pathway - cell viability counter screen (AID 1259382).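 Note: HEK293T cells carrying ER-beta-UAS-bla reporter stimulated with estradiol; series mostly up to about 92 µM; nearly all actives have a fitted effect of over 55% in size.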 The gist of the method:
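Following a 6 hr plating period, HEK293T cells carrying a UAS-driven beta-lactamase reporter under ER-beta control received compounds and 1nM E2 (final). After 16 hr at 37C and 2 hr substrate loading, CellTiter-Glo luminescence indicated viability.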

Assay [4] addresses Estrogen receptor (Homo sapiens) (UniProt P03372). Kind of assay: qHTS assay to identify small molecule agonists of the estrogen receptor alpha (ER-alpha) signaling pathway in the presence of an antagonist (AID 1259383; calls by dose curve; note: top concentration of the series differs between compounds; nearly all actives have a fitted effect of over 15% in size). The gist of the method:
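Cells are hormone-deprived for 5 days (charcoal-stripped FBS, no phenol red), plated for 24hr, spiked with 10.0nM ICI-182,780, then dosed at 15 concentrations. After 22hr at 37C, ONE-Glo luminescence reports ERE-luciferase activity.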

The nature of assay [5]: qHTS assay to identify small molecule agonists of the estrogen receptor alpha (ER-alpha) signaling pathway in the presence of an antagonist - cell viability counter screen (AID 1259386).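 Note: cells exposed to compounds for 22 h at 37 °C before the viability read; nearly all actives have a fitted effect of over 30% in size.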 Note: potency is the fitted concentration of half-maximal effect. The gist of the method:
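Cells are starved of estrogens for 5 days in charcoal-stripped serum, seeded for 24hr and co-treated with ICI-182,780 (10.0nM final) and test compounds. After 22hr at 37C, viability is read as CellTiter-Fluor fluorescence.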

Assay [6] concerns the target Progesterone receptor (Homo sapiens) (UniProt P06401). Briefly: qHTS assay to identify small molecule agonists of the progesterone receptor (PR) signaling pathway (AID 1346784; calls by dose curve; note: nearly all actives have a fitted effect of over 30% in size). A digest of the protocol:
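Compounds were tested for PR agonism in HEK 293T cells bearing a beta-lactamase gene under UAS control. Treatment lasted 16 hr at 37C; signal came from fluorescence of a FRET substrate.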

For assay [7] the target is unchanged. Kind of assay: qHTS assay to identify small molecule antagonists of the progesterone receptor (PR) signaling pathway (AID 1346795; active = well fitted inhibition curve with a large enough effect in the signal ratio in the repeat runs, not every such curve was filed as active; the % refers to the signal ratio). A digest of the protocol:
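In HEK293T cells bearing the PR-UAS-bla reporter, compound effects on promegestone-driven (1 nM) beta-lactamase expression are assessed after 16 hr using a fluorescent FRET substrate incubated 2 hr at room temperature.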

Assay [8] is described as follows: qHTS assay to identify small molecule antagonists of the progesterone receptor (PR) signaling pathway - cell viability counter screen (AID 1346798). Note: series mostly up to about 92 µM; nearly all actives have a fitted effect of over 50% in size. The gist of the method:
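Following a 4 hr attachment, PR-UAS-bla HEK293T cells in charcoal-stripped FBS medium were exposed to compounds with R5020 for 16 hr; CellTiter-Glo was added and luminescence read after 30 min at room temperature.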

A short description of assay [9]: qHTS assay to identify small molecule agonists of the progesterone receptor (PR) signaling pathway - cell viability counter screen (AID 1346799; calls by dose curve; note: nearly all actives have a fitted effect of over 45% in size). A digest of the protocol: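 Here, 3,000 PR-UAS-bla HEK293T cells per well were treated with compounds for 16 hr after a 6 hr preincubation at 37C and 5% CO2; cell viability is the CellTiter-Glo luminescence signal.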
Assay [10] can be described thus: qHTS assay to identify small molecule antagonists of the TGF-beta/Smad signaling pathway - cell viability counter screen (AID 1346824). Note: nearly all actives have a fitted effect of over 50% in size. A digest of the protocol:
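SBE-bla HEK 293T cells were plated overnight at 37 C, then given compounds in DMSO plus TGF-beta1 (added as 0.25 ng/mL solution) for 5 hr. After the bla read, CellTiter-Glo was added to the same wells and luminescence read after 30 min at room temperature.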

Assay [11] can be described thus: qHTS assay to identify small molecule agonists of the TGF-beta/Smad signaling pathway - cell viability counter screen (AID 1346829). Note: top concentration of the series differs between compounds; nearly all actives have a fitted effect of over 45% in size. The gist of the method: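 Luminescence from CellTiter-Glo, read after a 30 min room-temperature incubation, gives cell viability of SBE-bla HEK 293T cells treated 5 hr with compounds at 37 C.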
The nature of assay [12]: qHTS assay to identify small molecule agonists of the TGF-beta/Smad signaling pathway (AID 1346859; active = well fitted activation curve with a large enough effect in the signal ratio in the repeat runs, not every such curve was filed as active; the % refers to the signal ratio; note: series mostly up to about 77 µM). The gist of the method:
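Each well held 4,000 SBE-bla HEK 293T cells incubated overnight before compound addition; 5 hr later the cleavable FRET substrate went on for 2 hr at room temperature, and fluorescence was read at two emissions.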

Assay [13] concerns the target Thyrotropin-releasing hormone receptor (Homo sapiens) (UniProt P34981). Briefly: qHTS assay to identify small molecule antagonists of the thyrotropin-releasing hormone receptor (TRHR) signaling pathway (AID 1346877; active = well fitted inhibition curve with a large enough effect in the repeat runs, not every such curve was filed as active; note: series mostly up to about 51 µM). The gist of the method:
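Cells (TRHR-HEK293) are plated and kept 18 h at 37 °C/5% CO2. A calcium-sensitive dye is added for 2 h, compound follows for 5 min at room temperature, and TRH is then given at 1 nM final.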

The target is the same in assay [14]. Kind of assay: qHTS assay to identify small molecule agonists of the thyrotropin-releasing hormone receptor (TRHR) signaling pathway (AID 1346891; calls by dose curve; note: series mostly up to about 58 µM). A digest of the protocol:
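Screening of agonists relied on calcium signalling in HEK293 cells expressing human TRHR: dye loading 2 h at 37 °C preceded compound addition and a 3-min fluorescence time course.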

Assay [15] is described as follows: qHTS assay to identify small molecule agonists of the estrogen receptor beta (ER-beta) signaling pathway - cell viability counter screen (AID 1259380). Note: nearly all actives have a fitted effect of over 30% in size. Note: potency is the fitted concentration of half-maximal effect. The gist of the method: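 Same-well viability counter screen. Cells: ER-beta-UAS-bla HEK293T, plated 6 hr before compound, in 2% charcoal-stripped FBS. Compound exposure 16 hr, 37C; viability by CellTiter-Glo luminescence after 30 min at room temperature.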

Assay [16] in a line: qHTS assay to identify small molecule agonists or antagonists of the thyroid stimulating hormone receptor (TSHR) signaling pathway - wild type cell line counter screen (AID 1259384; calls by dose curve). A digest of the protocol: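 Wild-type HEK293 cells were plated 18 h at 37 C/5% CO2, pin-dosed with compound plus Ro20-1724 medium, held 30 min at room temperature, then given cAMP-d2 and anti-cAMP-cryptate; fluorescence was read after 1 h. Fifteen concentrations, triplicate.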

In assay [17] the target is Thyrotropin receptor (Homo sapiens) (UniProt P16473). Briefly: qHTS assay to identify small molecule antagonists of the thyroid stimulating hormone receptor (TSHR) signaling pathway (AID 1259385; calls by dose curve; note: nearly all actives have a fitted effect of over 20% in size; note: potency is the fitted concentration of half-maximal effect). The gist of the method: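 TSHR-HEK293 cells were plated and held 18 h at 37C/5% CO2, then given compound plus Ro20-1724 and stimulated with TSH at 1.5 ng/mL final. After 30 min at room temperature, cAMP was detected with cAMP-d2/anti-cAMP-cryptate (1 h) by fluorescence.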
Chain of Thyrotropin receptor (Homo sapiens) (P16473 whole entry, looked up): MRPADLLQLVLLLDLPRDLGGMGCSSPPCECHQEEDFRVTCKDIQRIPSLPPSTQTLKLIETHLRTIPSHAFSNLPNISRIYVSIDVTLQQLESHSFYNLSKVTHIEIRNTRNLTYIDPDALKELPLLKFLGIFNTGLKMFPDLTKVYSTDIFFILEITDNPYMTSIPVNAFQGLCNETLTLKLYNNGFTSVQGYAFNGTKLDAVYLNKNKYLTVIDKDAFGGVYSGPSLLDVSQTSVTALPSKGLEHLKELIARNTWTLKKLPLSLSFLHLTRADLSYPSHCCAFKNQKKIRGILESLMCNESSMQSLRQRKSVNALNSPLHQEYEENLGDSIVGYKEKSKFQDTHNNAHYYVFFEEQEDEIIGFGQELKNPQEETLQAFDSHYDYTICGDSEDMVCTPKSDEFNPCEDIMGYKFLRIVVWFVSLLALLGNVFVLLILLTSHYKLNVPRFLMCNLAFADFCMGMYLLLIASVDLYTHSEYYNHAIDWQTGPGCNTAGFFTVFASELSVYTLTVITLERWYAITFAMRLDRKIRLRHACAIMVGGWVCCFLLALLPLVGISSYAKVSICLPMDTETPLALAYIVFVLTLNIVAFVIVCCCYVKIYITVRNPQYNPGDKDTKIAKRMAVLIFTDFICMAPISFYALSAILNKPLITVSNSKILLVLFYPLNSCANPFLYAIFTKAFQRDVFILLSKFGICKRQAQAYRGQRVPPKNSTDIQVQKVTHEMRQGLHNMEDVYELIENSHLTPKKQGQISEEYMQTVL

Chain of Progesterone receptor (Homo sapiens) (P06401 whole entry, looked up): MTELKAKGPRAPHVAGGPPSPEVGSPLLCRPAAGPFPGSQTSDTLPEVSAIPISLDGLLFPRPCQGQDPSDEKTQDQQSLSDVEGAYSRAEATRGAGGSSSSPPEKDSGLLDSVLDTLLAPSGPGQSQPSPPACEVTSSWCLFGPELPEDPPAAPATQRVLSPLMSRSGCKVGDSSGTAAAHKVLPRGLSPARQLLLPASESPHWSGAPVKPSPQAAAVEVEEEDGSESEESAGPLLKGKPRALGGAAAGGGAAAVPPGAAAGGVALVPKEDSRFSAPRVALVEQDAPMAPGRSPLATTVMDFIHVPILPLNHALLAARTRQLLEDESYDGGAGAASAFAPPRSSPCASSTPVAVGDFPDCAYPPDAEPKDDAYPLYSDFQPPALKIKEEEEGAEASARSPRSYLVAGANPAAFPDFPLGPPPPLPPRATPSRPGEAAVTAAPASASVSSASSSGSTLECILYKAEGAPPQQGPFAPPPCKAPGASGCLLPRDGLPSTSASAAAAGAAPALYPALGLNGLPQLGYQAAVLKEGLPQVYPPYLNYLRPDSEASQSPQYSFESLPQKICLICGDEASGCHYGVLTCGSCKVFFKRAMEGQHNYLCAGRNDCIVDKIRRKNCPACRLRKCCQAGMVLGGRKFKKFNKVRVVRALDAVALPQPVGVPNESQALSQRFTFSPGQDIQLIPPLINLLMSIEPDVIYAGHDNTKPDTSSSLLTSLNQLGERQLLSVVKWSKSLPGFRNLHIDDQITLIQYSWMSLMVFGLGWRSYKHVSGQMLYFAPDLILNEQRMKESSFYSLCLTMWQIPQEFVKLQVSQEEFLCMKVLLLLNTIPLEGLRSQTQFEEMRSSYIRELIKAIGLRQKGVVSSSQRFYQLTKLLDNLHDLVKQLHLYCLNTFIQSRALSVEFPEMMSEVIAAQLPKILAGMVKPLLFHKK
Chain of Estrogen receptor (Homo sapiens) (P03372 whole entry, looked up): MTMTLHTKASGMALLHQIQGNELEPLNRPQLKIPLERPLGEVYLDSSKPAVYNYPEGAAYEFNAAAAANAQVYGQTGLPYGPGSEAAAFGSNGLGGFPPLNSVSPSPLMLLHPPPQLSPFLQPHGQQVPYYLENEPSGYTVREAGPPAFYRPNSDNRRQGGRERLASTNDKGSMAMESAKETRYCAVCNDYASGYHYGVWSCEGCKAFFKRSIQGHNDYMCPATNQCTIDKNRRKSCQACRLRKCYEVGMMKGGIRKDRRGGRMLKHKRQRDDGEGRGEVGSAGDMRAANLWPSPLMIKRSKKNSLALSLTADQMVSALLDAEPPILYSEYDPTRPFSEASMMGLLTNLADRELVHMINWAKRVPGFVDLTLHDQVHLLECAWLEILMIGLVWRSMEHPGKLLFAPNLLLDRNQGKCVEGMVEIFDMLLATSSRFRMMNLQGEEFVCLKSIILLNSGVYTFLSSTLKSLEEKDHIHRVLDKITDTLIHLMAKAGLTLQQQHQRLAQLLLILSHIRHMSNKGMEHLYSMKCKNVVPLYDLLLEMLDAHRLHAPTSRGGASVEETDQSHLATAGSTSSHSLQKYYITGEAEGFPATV
Chain of Thyrotropin-releasing hormone receptor (Homo sapiens) (P34981 whole entry, looked up): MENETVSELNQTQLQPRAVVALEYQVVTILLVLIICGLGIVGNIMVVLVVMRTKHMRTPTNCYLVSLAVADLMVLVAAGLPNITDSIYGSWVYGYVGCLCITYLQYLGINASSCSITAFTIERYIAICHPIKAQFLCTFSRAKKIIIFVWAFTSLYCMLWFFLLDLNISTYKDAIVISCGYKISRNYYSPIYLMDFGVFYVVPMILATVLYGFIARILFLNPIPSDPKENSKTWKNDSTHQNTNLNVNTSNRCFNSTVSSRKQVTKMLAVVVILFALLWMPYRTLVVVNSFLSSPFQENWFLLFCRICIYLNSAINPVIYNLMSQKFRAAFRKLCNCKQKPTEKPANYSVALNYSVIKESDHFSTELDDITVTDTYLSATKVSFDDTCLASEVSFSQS

In the case of `COc1nc(C)nc(NC(=O)NS(=O)(=O)c2ccccc2OCCCl)n1`, the Potency entry in assay [1], in assay [2], in assay [4], in assay [5], in [6] and in [7] was “inactive” in each case. Also, the Potency result in assay [8], in [9] and in assay [14] was “inactive” in each case. For the same compound, the compound was classed as inactive in assay [3], in assay [10], in assay [11], in [12] and in assay [13].

With `O=C(O)C(=O)Cc1c[nH]c2ccccc12`, the Potency entry in [1], in [2], in assay [15], in assay [4], in assay [17] and in assay [5] was “inactive” in each case. In addition, the Potency result in [6], in [8], in assay [9] and in assay [14] was “inactive” in each case. Besides, the compound was classed as inactive in assay [3], in [16], in [10], in [11], in assay [12] and in assay [13].

In the case of `Nc1ccc2ccccc2c1S(=O)(=O)O`, the Potency result in assay [1], in [2], in assay [15], in assay [17], in assay [5] and in assay [6] was “inactive” throughout. The Potency result in [7], in [8] and in [9] was “inactive” in each case. The call in assay [3], in assay [16], in [10], in assay [11], in assay [12] and in assay [13] was inactive.

Regarding `C1CSCCS1`, the Potency result in assay [1], in assay [2], in assay [15], in assay [17], in assay [5] and in assay [6] was “inactive” in each case. Further, the Potency entry in assay [8] and in [9] was “inactive” each time. Also, the compound was called inactive in assay [3], in [16], in assay [10], in assay [11] and in assay [12].

`CCOc1ccccc1N`: the Potency entry in assay [1], in [4], in assay [17], in assay [6], in assay [7] and in assay [8] was “inactive” throughout. Besides, in assay [2], the Potency was 54.1 µM (active). In addition, the call in assay [16], in assay [10], in assay [11] and in [12] was inactive.

Consider `Cc1ccccc1C(=O)Nc1ccc(C(=O)N2CCCC(O)c3cc(Cl)ccc32)c(C)c1` (stereo unspecified), for which the Potency result in [1], in assay [2], in [5], in assay [6], in assay [8] and in assay [14] was “inactive” in each case. Besides, the Potency in assay [15] was 23.7 µM (active). The outcome in [3], in [10], in [11], in assay [12] and in assay [13] was inactive.

In the case of `Clc1cccc(-c2cc(Cl)cc(Cl)c2)c1`, the Potency entry in assay [1], in assay [2], in assay [4], in assay [5], in assay [6] and in assay [8] was “inactive” each time. The Potency result in assay [14] is “inactive”. In addition, the compound was called inactive in assay [3], in [16], in assay [10], in [11], in assay [12] and in [13]. The Potency in [17] is 52.5 µM (active).

On to `CCCC1CCC(=O)O1` (stereo unspecified), for which the Potency entry in assay [1], in [2], in assay [15], in assay [17], in assay [5] and in assay [6] was “inactive” each time. Besides, the Potency result in assay [8], in [9] and in assay [14] was “inactive” throughout. Moreover, the result in assay [16], in [10], in assay [11], in assay [12] and in assay [13] was inactive.

Take `CC1(C)C(=O)N(Cl)C(=O)N1Br`: the Potency entry in assay [1], in assay [2], in assay [15], in [5], in assay [7] and in assay [8] was “inactive” throughout. Further, in assay [9], the Potency entry is “inactive”. Moreover, the outcome in [3], in assay [10], in assay [11], in assay [12] and in assay [13] was inactive.

Turning to `Nc1ccc(Oc2ccc(N)c(N)c2)cc1`, the Potency entry in assay [1], in assay [2] and in [14] was “inactive” throughout. Moreover, the compound was classed as inactive in assay [3], in [16], in assay [10], in assay [11], in assay [12] and in assay [13]. The Potency in assay [5] is 54.5 µM (active).
